From PubChem BioAssay
The list is not random: actives were taken first. Their share in the collection is about 6.5%.
Lassa entry inh: blocks Lassa virus binding to or entry into cells | Lassa virus pseudotype entry inhibition, cell reporter | Potency, µM (titrated, usually from 37.9 µM), actives largely listed as inhibitors | 1.2% of 300,000 active | AID 540256; calls by dose curve; tested in HEK293 cells; also: nearly all actives have a fitted effect of over 50% in size
VACV Venus inh: inhibitors of vaccinia virus (Venus reporter). Vaccinia virus Venus reporter expression, fluorescence. Potency, µM (titrated, usually from 36.5 µM), most hits filed as inhibitors. 0.46% of 330,000 active. AID 720580; calls by dose curve; tested in A549 cells; also: nearly all actives have a fitted effect of over 30% in size
VACV mCherry inh: vaccinia inhibition (mCherry reporter); Vaccinia virus mCherry reporter infection, fluorescence; Potency, µM (top dose mostly 36.5 µM), most hits filed as inhibitors; 0.63% of 310,000 active; AID 720579; calls by dose curve; tested in A549 cells; also: nearly all actives have a fitted effect of over 35% in size
HCMV antiviral: inhibitors of human cytomegalovirus; HFF cells, HCMV-luciferase reporter, 72 h; hits give low values; activity change, negative = inhibition, % at 57.5 µM; AID 1259415; 4.5% of 410,000 active; in the data active = activity change below about -60%; inconclusive = no clear call, values can overlap the other calls; inactive = above about -39%
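Cell-based, HFFs, 1000 cells/well, 16 h 37C; cpds in DMSO + HCMV-luc, MOI 1 PFU/cell; 72 h 37C; OneGlo luminescence after 5 min RT; norm. to buffer vs Salinomycin 10uM.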
FMDV inh: foot and mouth disease virus antiviral activity; FMDV antiviral cell-based qHTS; 1.2% of 410,000 active; AID 1159524; Potency, µM (highest dose often 57.9 µM), usual class: inhibitors; calls by dose curve; tested in HEK293T cells; also: read-out not given here; nearly all actives have a fitted effect of over 45% in size
Marburg entry inh: inhibitors of Marburg virus binding or cell entry. Marburg virus pseudotyped entry inhibition, cell reporter. Potency, µM (doses to about 37.8 µM), usual class: inhibitors. 1.8% of 300,000 active. AID 540276; calls by dose curve; tested in HEK293 cells
Large screens that a line does not name were inactive.

Cc1cc(C)c(C#N)c(SCCS(=O)(=O)c2ccc(C(C)(C)C)cc2)n1	VACV Venus inh 4.5µM, VACV mCherry inh 3.5µM, HCMV antiviral inconclusive, Marburg entry inh inconclusive
Cc1cc(C)cc(OCCSc2nc3ccc(NC(=O)c4cccs4)cc3s2)c1	none
COc1ccc(/C=C/C(=O)Nc2ccc3nc4c(c(Nc5ccc(OC)c(OC)c5)c3c2)CCCC4)cc1	Lassa entry inh inconclusive, VACV Venus inh inconclusive, VACV mCherry inh inconclusive, HCMV antiviral -99, Marburg entry inh inconclusive
Cc1ccccc1C(=O)N=c1ccn(-c2nc3ccccc3nc2NS(=O)(=O)c2ccc(F)cc2)cc1	HCMV antiviral -60.6 (no result: Lassa entry inh, VACV Venus inh, VACV mCherry inh, Marburg entry inh)
COc1ccc(N(CC(=O)NC2CC3CCC2C3)S(=O)(=O)c2ccccc2)cc1OC (stereo unspecified)	Lassa entry inh 8.9µM, Marburg entry inh inconclusive
O=C(Nc1cc(S(=O)(=O)N2CCOCC2)ccc1N1CCCCC1)c1cc(-c2ccccn2)nc2ccccc12	FMDV inh inconclusive
CCOC(=O)c1cccn1C1C(=O)N(Cc2ccc(C(F)(F)F)cc2)c2ccc(OC(F)(F)F)cc21 (stereo unspecified)	none (no result: Lassa entry inh, VACV Venus inh, VACV mCherry inh, FMDV inh, Marburg entry inh)
Cn1nc(CC(=O)Nc2ccc(N3CCN(C(=O)OC(C)(C)C)CC3)cc2)c2ccccc2c1=O	HCMV antiviral -79.0, FMDV inh inconclusive
N#Cc1ccc(/C=C/C(=O)c2cccnc2)cc1	Lassa entry inh inconclusive, FMDV inh 40µM, Marburg entry inh inconclusive (no result: VACV Venus inh, VACV mCherry inh)
COC(=O)C1=C(O)C(C(=O)OC)C(c2ccc(C)cc2)C(C#N)(C#N)C1c1ccc(C)cc1 (stereo unspecified)	Lassa entry inh inconclusive, HCMV antiviral -96, Marburg entry inh inconclusive (no result: VACV Venus inh, VACV mCherry inh)
Cc1cccc(N2C(N)=C(C#N)C(C#N)(C#N)C2c2ccccc2)c1 (stereo unspecified)	Lassa entry inh inconclusive, FMDV inh 40µM (no result: VACV mCherry inh)
O=C(Nc1ccc2oc(-c3cc(Br)ccc3Cl)nc2c1)c1ccc2ccccc2c1	VACV mCherry inh inconclusive, HCMV antiviral -93 (no result: Marburg entry inh)
COc1cccc(CNCCSc2nnnn2C)c1OCc1ccc(Cl)cc1Cl	Lassa entry inh inconclusive, HCMV antiviral -61, Marburg entry inh inconclusive
CC1=C(C(=O)OCC2CCCCC2)C(c2ccccc2F)NC(=O)N1 (stereo unspecified)	FMDV inh inconclusive
Cc1cccn2c(=O)c3cc(C(=O)NCCc4ccccc4)c(=N)n(CCCn4ccnc4)c3nc12	Marburg entry inh inconclusive
O=C1N=c2ccccc2=NC1C(=O)c1ccccc1 (stereo unspecified)	none (no result: Lassa entry inh, VACV Venus inh, VACV mCherry inh, HCMV antiviral, FMDV inh)
Cc1ccc(C)c(NC(=O)C(Sc2nc3ccc(C)cc3[nH]2)c2ccccc2)c1 (stereo unspecified)	Lassa entry inh inconclusive, VACV Venus inh inconclusive, HCMV antiviral -73.7, FMDV inh inconclusive, Marburg entry inh 8.91µM
CC1CCCCN1c1nc(-c2ccncc2)nc2ccccc12 (stereo unspecified)	Marburg entry inh inconclusive
COc1cc(NC(=O)N2CCC3(CC2)Nc2ccccc2-n2cccc23)cc(OC)c1OC	FMDV inh inconclusive (no result: Marburg entry inh)
Nc1nc[nH]c(=O)c1N	none (no result: Lassa entry inh, HCMV antiviral, FMDV inh, Marburg entry inh)
C[C@@H](Oc1ccccc1)c1nnn(Cc2ccccc2)c1-c1c([C@@H](C)Oc2ccccc2)nnn1Cc1ccccc1	HCMV antiviral -72.4 (no result: Lassa entry inh, Marburg entry inh)
CCCCCCCOc1ccc(OC(=O)c2ccncc2)cc1	HCMV antiviral -64.3, Marburg entry inh inconclusive (no result: FMDV inh)
Cc1c(CC(=O)NCCCC(=O)O)c(=O)oc2cc3oc4c(c3cc12)CCCC4	HCMV antiviral -65.6
O=C(Nc1nc2c(F)cc(F)cc2s1)c1ccccn1	Lassa entry inh 7.08µM, VACV Venus inh inconclusive, VACV mCherry inh inconclusive, HCMV antiviral -99.0, Marburg entry inh inconclusive
Oc1ccc(NCc2ccccc2OCc2ccc(Cl)cc2)cc1	HCMV antiviral -72, Marburg entry inh inconclusive
c1ccc2c(-c3ccc4nncn4c3)cncc2c1	HCMV antiviral -70.3 (no result: Lassa entry inh, Marburg entry inh)
C=C(C)COc1ccc(-c2n[nH]c(C)c2Oc2ccccc2OC)c(O)c1	Lassa entry inh inconclusive, VACV Venus inh inconclusive, Marburg entry inh inconclusive (no result: VACV mCherry inh)
COc1cc(NC(=O)Cc2noc3ccccc23)cc(OC)c1OC	none (no result: Marburg entry inh)
COc1ccc(Br)cc1/C=N/NC(=O)c1ccc(COc2ccc3c(c2)CCC3)o1	Marburg entry inh inconclusive
Cc1ccc(-c2n[nH]c(=S)n2/N=C/C=C/c2ccccc2[N+](=O)[O-])cc1	Lassa entry inh 12.6µM
O=C(NCc1nc2cccnc2n1Cc1ccc(F)cc1)c1ccccc1C(F)(F)F	HCMV antiviral -61 (no result: Marburg entry inh)
CS(=O)(=O)Nc1cccc(-c2nccc(-n3ccnc3)n2)c1	none (no result: Lassa entry inh, HCMV antiviral, Marburg entry inh)
COC(=O)[C@H]1[C@H](CO)[C@H]2Cn3c(cccc3=O)[C@@H]1N2Cc1cocn1	none (no result: Lassa entry inh, VACV Venus inh, VACV mCherry inh, FMDV inh, Marburg entry inh)
C=CCn1c(=NC(=O)c2ccc(S(=O)(=O)N3CCc4ccccc4C3)cc2)sc2cc(S(N)(=O)=O)ccc21	Lassa entry inh inconclusive, VACV mCherry inh inconclusive, HCMV antiviral -65.1, Marburg entry inh inconclusive
CCC1(c2cccc(Cl)c2)NC(=O)N(Cc2cc(C(=O)OC)c(C)o2)C1=O (stereo unspecified)	FMDV inh 28µM (no result: VACV Venus inh, VACV mCherry inh)
O=C(N/N=C/c1cc([N+](=O)[O-])ccc1O)c1cccc2ccccc12	HCMV antiviral -111.7 (no result: Lassa entry inh, VACV Venus inh, VACV mCherry inh, FMDV inh, Marburg entry inh)
CC(C)c1nn2c(=O)cc(COC(=O)CNC(=O)c3ccccc3)nc2s1	none (no result: Marburg entry inh)
COC(=O)c1ccc(Oc2nc(Nc3ccccc3)nc(N(C)C)n2)cc1	FMDV inh inconclusive (no result: VACV Venus inh, VACV mCherry inh)
Cn1nnnc1Sc1ncnc2scc(-c3ccccc3Cl)c12	HCMV antiviral -73.2 (no result: Lassa entry inh, VACV Venus inh, VACV mCherry inh, Marburg entry inh)
COc1cc(C(=O)NN=Cc2ccc(N(C)C)cc2)cc(OC)c1OC	VACV Venus inh inconclusive, HCMV antiviral -66 (no result: Lassa entry inh, Marburg entry inh)
Cc1ccc(NC(=O)c2nc[nH]c2C(=O)NC2CCN(C(=O)OC(C)(C)C)CC2)cc1	VACV Venus inh inconclusive, FMDV inh inconclusive (no result: Lassa entry inh, Marburg entry inh)
COc1ccc(CNc2nc(-c3ccc(OC)cc3)cc(C(F)(F)F)n2)cc1	Marburg entry inh inconclusive
CN1CCC(=C2c3ccccc3Sc3ccccc32)CC1	VACV Venus inh inconclusive, VACV mCherry inh inconclusive, FMDV inh inconclusive (no result: Lassa entry inh, Marburg entry inh)
Cc1cccc(NC(=O)c2sc3nc(C)nc(N4CCOCC4)c3c2C)c1	none (no result: Lassa entry inh, Marburg entry inh)
CC(C)(C)c1cc(C(=O)NNc2cc(C(F)(F)F)ccc2Cl)n(Cc2ccccc2)n1	Lassa entry inh inconclusive, VACV Venus inh inconclusive, VACV mCherry inh inconclusive, HCMV antiviral -90.3, FMDV inh inconclusive, Marburg entry inh inconclusive
